Sampled rows, rich in hits. Any-hit rate of the full collection: about 12%.
G9a block: G9a (human) methyltransferase inhibition; Q96KQ7; G9a H3K9 monomethylation, AlphaScreen, 2 h; Potency, µM (series often up to 102 µM), without a hit: at the top dose activity, negative = inhibition, actives largely listed as inhibitors; 350,000 tested, 8.8% active; AID 504332; note: % is set by controls: 0 for no effect and ±100 for the full control effect; nearly all actives have a fitted effect of over 75% in size
Target sequence (Q96KQ7 913-1193 limits assumed): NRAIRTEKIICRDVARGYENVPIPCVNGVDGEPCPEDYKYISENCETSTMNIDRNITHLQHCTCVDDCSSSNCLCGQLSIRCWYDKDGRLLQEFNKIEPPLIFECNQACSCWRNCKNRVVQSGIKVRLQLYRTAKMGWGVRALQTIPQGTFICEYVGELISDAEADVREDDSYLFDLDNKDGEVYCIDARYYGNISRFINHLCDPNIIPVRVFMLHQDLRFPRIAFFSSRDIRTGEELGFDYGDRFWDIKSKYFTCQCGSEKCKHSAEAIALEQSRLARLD
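Step 1: enzyme (final 20 nM) with compound, 15 min RT. Step 2: substrate peptide 500 nM and SAM 20 uM, 2 h RT. Step 3: anti-H3K9me1 antibody and AlphaScreen beads, 10 min, then plate read.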
BAZ2B block: blocks human BAZ2B. AlphaScreen BAZ2B-H3K14Ac peptide displacement. Potency, µM (titrated, usually from 114 µM), for the others: at the top dose activity change, negative = inhibition, usual class: inhibitors. 360,000 tested, 4.4% active. AID 504333; note: % is set by controls: 0 for no effect and ±100 for the full control effect; nearly all actives have a fitted effect of over 60% in size
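Complex of BAZ2B and biotin-H3K14Ac (50 nM apiece) forms over 30 min at RT, then faces library compounds up to 110 uM for another 30 min; AlphaScreen beads added, 20 min dark incubation, luminescence read.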
PLK1 PBD block: PLK1 (human) polo-box domain binding inhibition; Plk1 PBD binding of FITC phosphopeptide, fluorescence polarization; 360,000 tested, 2.8% active; Potency, µM, inactives show max response, negative = inhibition, most hits filed as inhibitors; note: series mostly up to about 57 µM; % is set by controls: 0 for no effect and ±100 for the full control effect; nearly all actives have a fitted effect of over 65% in size
JMJD2A Tudor: blocks the human JMJD2A Tudor domain. O75164. AlphaScreen JMJD2A-Tudor / H3K4me3 peptide binding. Potency, µM (doses to about 114 µM), inactives show top-dose activity change, negative = inhibition, most hits filed as inhibitors. 390,000 tested, 4.4% active; note: % is set by controls: 0 for no effect and ±100 for the full control effect; nearly all actives have a fitted effect of over 50% in size
HP1b binding inh: blocks HP1-beta chromodomain binding to methylated histone tails | P83916 | AlphaScreen HP1-beta / biotin-H3K9me3 peptide binding | Potency, µM (highest dose often 114 µM), for inactives: top-dose activity change, negative = inhibition, hits mostly inhibitors | 390,000 tested, 0.56% active | AID 540317; note: nearly all actives have a fitted effect of over 70% in size
Target sequence (P83916 whole entry, looked up): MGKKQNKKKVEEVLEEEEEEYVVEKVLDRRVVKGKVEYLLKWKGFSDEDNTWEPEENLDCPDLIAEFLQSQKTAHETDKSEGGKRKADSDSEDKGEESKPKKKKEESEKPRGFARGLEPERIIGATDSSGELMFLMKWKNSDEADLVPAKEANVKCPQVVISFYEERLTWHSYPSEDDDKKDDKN
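Compound inhibition of the preformed complex between 50 nM HP1-beta and 50 nM biotinylated H3K9me3 peptide was read by AlphaScreen. Buffer was PBS pH 7.4 with 0.01% Tween-20. Incubations ran 30 min at room temperature, with 10 ug/mL donor/acceptor beads.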
Sfp PPTase inh: inhibitors of Bacillus subtilis Sfp phosphopantetheinyl transferase. Q9F4F7. Biochemical Sfp PPTase activity, qHTS. Potency, µM, for inactives: largest response in the series, negative = inhibition, actives largely listed as inhibitors. 310,000 tested, 3.5% active. AID 1490;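 note: the enzyme is Sfp with the accession as filed and its product quenches rhodamine fluorescence; 0% = enzyme reaction without inhibitor and -100% = no enzyme wells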
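Fluorescence-quenching assay with 15 nM Sfp, 5 uM rhodamine-CoA and 12.5 uM BHQ-2-labelled ybbR peptide in pH 7.6 Hepes/MgCl2 buffer. Enzyme was pre-incubated with compound for 15 min at room temperature. Rate was taken from the 30-min fluorescence change (525/598 nm).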
* hit, by the source's call; [ ] = another dose, or the depositor's remark. Calls come from the whole dose curve; as a rule, active = well fitted curve in the direction sought with a large enough effect; inconclusive = small, poorly fitted or top-dose-only effect, or another doubt; inactive = no such curve, though single readings can be large; an effect the other way counts as inactive or inconclusive. Potency is the fitted concentration of half-maximal effect.

For CCOC(=O)N/N=C1/C[C@@H](O)[C@@H](O)[C@@H]2[C@@H]3C(=O)N(Cc4ccc5c(c4)OCO5)C(=O)[C@H]3CC[C@@H]12 the results were Sfp PPTase inh 3.5%.
For Cc1ccc(NC(=S)Nc2cccc3cnccc23)c(C)c1 the results were G9a block 50.1µM*, BAZ2B block -22.1%, PLK1 PBD block inconclusive, JMJD2A Tudor -14.4%, HP1b binding inh -10.4% and Sfp PPTase inh 50.1µM*.
COc1ccc(-c2nc(C)c(CCNC(=O)c3cc(OC)c(OC)c(OC)c3)s2)cc1OC was read as G9a block -4.6%[59 µM], BAZ2B block -12.1%, JMJD2A Tudor -15.8% and HP1b binding inh 10.0%[57 µM].
For O=C1C(Cc2ccccc2)NC(=S)N1c1ccccc1 (stereo not given) the results were G9a block 63.7%[59 µM], BAZ2B block -22.3%, PLK1 PBD block -7.9%, JMJD2A Tudor -15.7%, HP1b binding inh 31.4% and Sfp PPTase inh 14.3%.
For CC(=O)c1c(C)nc(-c2ccc(Cl)cc2)nc1N=CN(C)C the results were G9a block 3.55µM*, BAZ2B block 79.4µM*, PLK1 PBD block 2.9%, JMJD2A Tudor inconclusive, HP1b binding inh 17.1% and Sfp PPTase inh inconclusive.
Screening CCCCCn1c(=O)[nH]c2cc(C(=O)NCc3ccc(C)cc3)ccc2c1=O returned G9a block 0.7%[59 µM], BAZ2B block -0.7%, JMJD2A Tudor -3.4% and HP1b binding inh 9.8%.
For COC(=O)c1sc(S(=O)(=O)Nc2ccc3cn[nH]c3c2)c(C(=O)OC)c1C the results were G9a block inconclusive, BAZ2B block -21.0%, PLK1 PBD block -4.6%, JMJD2A Tudor -0.7%, HP1b binding inh 34.1% and Sfp PPTase inh 14.3%.
Screening Cc1[nH]cnc1CSCc1ccc(Cl)cc1 returned G9a block 25.1µM*, BAZ2B block inconclusive, PLK1 PBD block -4.4%, JMJD2A Tudor -19.6%, HP1b binding inh 32.1% and Sfp PPTase inh 0.1%.
CCN(CC(=O)Nc1ccc(OC)cc1)CC(=O)N1CC(=O)Nc2ccccc21 was read as G9a block -1.1%[2.33 µM], BAZ2B block 9.5%, PLK1 PBD block 1.5%, JMJD2A Tudor 2.6% and HP1b binding inh 46.7%.
For O=C(Nc1ccc(Br)cc1F)c1ccc2nsnc2c1 the results were G9a block -7.1%, BAZ2B block -18.1%, PLK1 PBD block 5.32µM*, JMJD2A Tudor inconclusive, HP1b binding inh 10.9% and Sfp PPTase inh 8.2%.
COC1=C/C(=C/c2c(O)c(C#N)c3ccccn23)C=CC1=O was read as G9a block inconclusive, BAZ2B block 50.1µM*, PLK1 PBD block -17.6%, JMJD2A Tudor 22.4µM*, HP1b binding inh inconclusive and Sfp PPTase inh inconclusive.
`CCOc1ccc(-n2c(SCC(=O)N3CCC(C(=O)O)CC3)nc3ccccc3c2=O)cc1` gave G9a block -3.9%, BAZ2B block 0.0%, PLK1 PBD block 1.9%, JMJD2A Tudor -12.4%, HP1b binding inh 15.9% and Sfp PPTase inh 3.8%.
Screening Clc1ccc2nc(CN3CCCCC3)cn2c1 returned G9a block 50.1µM*, BAZ2B block 8.3%, PLK1 PBD block -8.4%, JMJD2A Tudor -3.7%, HP1b binding inh 30.5% and Sfp PPTase inh -7.7%.
Screening NS(=O)(=O)Nc1ccccc1Br returned JMJD2A Tudor -12.4%, HP1b binding inh 15.0% and Sfp PPTase inh 7.1%.
`CCOc1cc(/C=N/N=C2/NC(=O)C(CC(=O)O)S2)ccc1OCc1ccc(Cl)cc1Cl` (stereo not given) gave BAZ2B block 28.2µM*, PLK1 PBD block 26.7µM*, JMJD2A Tudor 39.8µM*, HP1b binding inh 44.7µM* and Sfp PPTase inh -4.0%.
Screening CCN1CCN(C(=O)c2ccc3c(c2)N(Cc2ccc(C)cc2)CCS3)CC1 returned G9a block 79.4µM*, BAZ2B block -28.4%[57.1 µM], PLK1 PBD block 0.0%, JMJD2A Tudor -35.9%, HP1b binding inh -6.3%[57 µM] and Sfp PPTase inh 6.3%.
For CSc1cc(C)c(OCC(=O)Nc2c(C)nn(C)c2C)c(C)c1 the results were BAZ2B block -6.4%, PLK1 PBD block 0.8%, JMJD2A Tudor -2.9%, HP1b binding inh 21.9% and Sfp PPTase inh 1.9%.
O=C(Cn1nnc2ccccc2c1=O)N[C@H](C(=O)O)c1ccccc1 was read as BAZ2B block 0.6%, PLK1 PBD block 29.9µM*, JMJD2A Tudor -17.6%[11.4 µM], HP1b binding inh 10.0% and Sfp PPTase inh 10.7%.
Screening C=CCN1C(=O)N/C(=C/c2ccc(C)o2)C1=O returned G9a block inconclusive, BAZ2B block -0.7%, PLK1 PBD block inconclusive, JMJD2A Tudor -18.3%, HP1b binding inh -8.0% and Sfp PPTase inh 10µM*.
Screening CC1(c2ccc(OC(F)F)cc2)NC(=O)N(CC(=O)Nc2ccc3[nH]c(=O)[nH]c3c2)C1=O (stereo not given) returned G9a block 56.2µM*, BAZ2B block -6.1%, PLK1 PBD block -6.4%, JMJD2A Tudor -25.6% and HP1b binding inh -14.9%.
For Nc1nonc1-n1nnc(C(=O)N/N=C/c2cccc(O)c2)c1CN1CCCC1 the results were G9a block 44.7µM*, BAZ2B block -19.5%, PLK1 PBD block -9.1%, JMJD2A Tudor -6.9%, HP1b binding inh 30.7% and Sfp PPTase inh 0.5%.
Screening CCOc1ccccc1NC(=O)c1ccc2c(Cl)c3c(nc2c1)CCC3 returned G9a block -11.9%[59 µM], BAZ2B block -9.9%, JMJD2A Tudor -12.3% and HP1b binding inh 26.5%.
For CCN(CC)C(=O)[C@H]1C[C@H](CC(=O)NC(C)(C)C)C(=O)N2CCc3c([nH]c4cc(-c5ccco5)ccc34)[C@]12C the results were PLK1 PBD block -7.5%, JMJD2A Tudor inconclusive and HP1b binding inh 2.8%.
Screening Cc1ccccc1N/N=C/c1sc(=O)n(Cc2cccc(C(=O)O)c2)c1Cl returned G9a block -135.7%[59 µM], BAZ2B block 44.7µM*, PLK1 PBD block 26.7µM*, JMJD2A Tudor 10µM*, HP1b binding inh -21.7% and Sfp PPTase inh inconclusive.
Screening COC(=O)c1cc2c(ccn2-c2ccc(F)cc2)n1CC(C)C returned G9a block 44.7µM*, BAZ2B block inconclusive, PLK1 PBD block 0.0%, JMJD2A Tudor inconclusive, HP1b binding inh -19.8% and Sfp PPTase inh -16.4%.
For COc1ccc(/C(C)=N/Nc2ccc(F)cc2F)c(O)c1 the results were G9a block 2.51µM*, BAZ2B block -16.3%, PLK1 PBD block -7.2%, JMJD2A Tudor -14.0%, HP1b binding inh 25.8% and Sfp PPTase inh 7.2%.
For CC(=O)C1=C(C)N(Cc2ccccc2)C(=O)N[C@H]1c1cccc(C(F)(F)F)c1 the results were G9a block 4.9%, BAZ2B block -2.1%, PLK1 PBD block -18.2%, JMJD2A Tudor -27.7%, HP1b binding inh 21.9% and Sfp PPTase inh 14.5%.
Screening CN(C(=O)Cn1cc(S(=O)(=O)N2CCN(c3ccccc3F)CC2)c2ccccc2c1=O)c1ccc(Cl)cc1 returned G9a block -5.1%[59 µM], BAZ2B block -12.9%, JMJD2A Tudor -10.6% and HP1b binding inh 19.9%.

Screening results from PubChem.
